The supplement of paper PMC12669032
“And” between values parts separate entries of the source, which are not always exact repeats. Equal values may be shown once.

Tests used:
Experiment in all cases: growth AUC relative to DMSO control (median of replicates) (fraction); higher = more growth (less inhibition), active = hit call of the paper
Settings in all cases: 20 µM; 24 h;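 active = AUC reduced over 20% with Padj below 0.05 in at least 2 of 3 replicates; inactive = otherwise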
Akkermansia muciniphila = test system: Akkermansia muciniphila
In short: (§1)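 Area under the growth curve was normalised to the plate median of solvent-only wells, or to row and column medians on the industrial chemical plate. Growth curves came from anaerobic gut bacterial monocultures in mGAM at 37 °C, seeded at OD600 0.05 with 20 µM compound (1% DMSO), and read at OD600 hourly for 24 h with the minimum OD set to 0. The value is the median of three biological replicates grown on separate days.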

Bacteroides caccae = test system: Bacteroides caccae
In short: as §1

Bacteroides clarus = test system: Bacteroides clarus
In short: as §1

Bacteroides dorei = test system: Bacteroides dorei
In short: as §1

Bacteroides stercoris = test system: Bacteroides stercoris
In short: as §1

[1] = test system: Bacteroides thetaiotaomicron
In short: as §1

Bacteroides uniformis = test system: Bacteroides uniformis
In short: as §1

[2] = test system: Bifidobacterium longum subsp. longum
In short: as §1

Clostridium difficile = test system: Clostridium difficile
In short: as §1

Collinsella aerofaciens = test system: Collinsella aerofaciens
In short: as §1

Coprococcus comes = test system: Coprococcus comes
In short: as §1

Escherichia coli ED1a = test system: Escherichia coli ED1a
In short: as §1

Escherichia coli IAI1 = test system: Escherichia coli IAI1
In short: as §1

Eubacterium rectale = test system: Eubacterium rectale
In short: as §1

[3] = test system: Fusobacterium nucleatum subsp. animalis
In short: as §1

Lactobacillus gasseri = test system: Lactobacillus gasseri
In short: as §1

Lactobacillus paracasei = test system: Lactobacillus paracasei
In short: as §1

Odoribacter splanchnicus = test system: Odoribacter splanchnicus
In short: as §1

[4] = test system: Parabacteroides distasonis
In short: as §1

Parabacteroides merdae = test system: Parabacteroides merdae
In short: as §1

Measured: growth AUC

COP(=O)(OC)OC(Br)C(Cl)(Cl)Br (stereo not given)
inactive: Akkermansia muciniphila 0.978 | Bacteroides caccae 0.987 | Bacteroides clarus 0.977 | Bacteroides dorei 0.986 | Bacteroides stercoris 0.984 | [1] 0.953 | Bacteroides uniformis 0.962 | [2] 0.99 | Clostridium difficile 0.987 | Collinsella aerofaciens 1.03 | Coprococcus comes 0.976 | Escherichia coli ED1a 0.991 | Escherichia coli IAI1 1.02 | Eubacterium rectale 0.915 | [3] 0.973 | Lactobacillus gasseri 1.02 | Lactobacillus paracasei 1.01 | Odoribacter splanchnicus 0.937 | [4] 1.06 | Parabacteroides merdae 1.01

COc1cccc(C(=O)NN(C(=O)c2cc(C)cc(C)c2)C(C)(C)C)c1C
inactive: Akkermansia muciniphila 1.14 | Bacteroides caccae 0.966 | Bacteroides clarus 0.996 | Bacteroides dorei 0.933 | Bacteroides stercoris 0.951 | [1] 0.986 | Bacteroides uniformis 0.958 | [2] 0.975 | Clostridium difficile 0.969 | Collinsella aerofaciens 0.92 | Coprococcus comes 1.01 | Escherichia coli ED1a 0.974 | Escherichia coli IAI1 0.97 | Eubacterium rectale 1.07 | [3] 0.884 | Lactobacillus gasseri 0.818 | Lactobacillus paracasei 0.947 | Odoribacter splanchnicus 0.966 | [4] 0.86 | Parabacteroides merdae 0.908

Nc1cc(Cl)ccc1Cl
inactive: Akkermansia muciniphila 1.03 | Bacteroides caccae 0.993 | Bacteroides clarus 1.05 | Bacteroides dorei 1.04 | Bacteroides stercoris 1.25 | [1] 1.03 | Bacteroides uniformis 1.03 | [2] 0.992 | Clostridium difficile 1 | Collinsella aerofaciens 1.01 | Coprococcus comes 1 | Escherichia coli ED1a 1 | Escherichia coli IAI1 1.01 | Eubacterium rectale 0.989 | [3] 1.07 | Lactobacillus gasseri 1.04 | Lactobacillus paracasei 0.958 | Odoribacter splanchnicus 1 | [4] 1.02 | Parabacteroides merdae 1.04

c1cc2c3c(cccc3c1)CC2
inactive: Akkermansia muciniphila 0.966 | Bacteroides caccae 1 | Bacteroides clarus 1 | Bacteroides dorei 1.01 | Bacteroides stercoris 0.991 | [1] 0.999 | Bacteroides uniformis 0.994 | [2] 0.961 | Clostridium difficile 0.993 | Collinsella aerofaciens 0.995 | Coprococcus comes 1 | Escherichia coli ED1a 1.01 | Escherichia coli IAI1 1.01 | Eubacterium rectale 1.05 | [3] 1.07 | Lactobacillus gasseri 1.05 | Lactobacillus paracasei 1.01 | Odoribacter splanchnicus 1.01 | [4] 1.01 | Parabacteroides merdae 0.995

CCCN(CCC)c1c([N+](=O)[O-])cc(C(F)(F)F)cc1[N+](=O)[O-]
inactive: Akkermansia muciniphila 1.02 | Bacteroides caccae 1.02 | Bacteroides clarus 1.04 | Bacteroides dorei 1.03 | Bacteroides stercoris 1.05 | [1] 0.976 | Bacteroides uniformis 1.01 | [2] 1.1 | Clostridium difficile 1 | Collinsella aerofaciens 1.01 | Coprococcus comes 1 | Escherichia coli ED1a 1.02 | Escherichia coli IAI1 1.01 | Eubacterium rectale 1.01 | [3] 1.03 | Lactobacillus gasseri 1.03 | Lactobacillus paracasei 1.09 | Odoribacter splanchnicus 1.01 | [4] 1.09 | Parabacteroides merdae 1.01

C=C(C)[C@H]1Cc2c(ccc3c2O[C@@H]2COc4cc(OC)c(OC)cc4[C@@H]2C3=O)O1
inactive: Akkermansia muciniphila 1.07 | Bacteroides caccae 0.985 | Bacteroides clarus 0.897 | Bacteroides dorei 0.947 | Bacteroides stercoris 0.735 | [1] 0.965 | Bacteroides uniformis 0.813 | [2] 1 | Clostridium difficile 1.03 | Collinsella aerofaciens 0.987 | Coprococcus comes 0.986 | Escherichia coli ED1a 1 | Escherichia coli IAI1 1.01 | Eubacterium rectale 0.973 | [3] 1.06 | Lactobacillus gasseri 0.878 | Lactobacillus paracasei 0.954 | Odoribacter splanchnicus 0.917 | [4] 0.935 | Parabacteroides merdae 0.94

CCCOCCN(C(=O)CCl)c1c(CC)cccc1CC
inactive: Akkermansia muciniphila 1.11 | Bacteroides caccae 0.979 | Bacteroides clarus 0.981 | Bacteroides dorei 0.976 | Bacteroides stercoris 0.919 | [1] 0.95 | Bacteroides uniformis 0.895 | [2] 1.05 | Clostridium difficile 0.971 | Collinsella aerofaciens 0.972 | Coprococcus comes 0.988 | Escherichia coli ED1a 0.963 | Escherichia coli IAI1 0.985 | Eubacterium rectale 1.02 | [3] 0.945 | Lactobacillus gasseri 0.927 | Lactobacillus paracasei 1.12 | Odoribacter splanchnicus 1.02 | [4] 0.848 | Parabacteroides merdae 0.942

O=C(O)COc1cc(Cl)c(Cl)cc1Cl
inactive: Akkermansia muciniphila 0.934 | Bacteroides caccae 1.02 | Bacteroides clarus 0.954 | Bacteroides dorei 1.01 | Bacteroides stercoris 0.978 | [1] 0.985 | Bacteroides uniformis 1.01 | [2] 0.708 | Clostridium difficile 1.01 | Collinsella aerofaciens 1.07 | Coprococcus comes 0.994 | Escherichia coli ED1a 0.965 | Escherichia coli IAI1 1.04 | Eubacterium rectale 0.93 | [3] 0.989 | Lactobacillus gasseri 1.19 | Lactobacillus paracasei 0.995 | Odoribacter splanchnicus 0.98 | [4] 1 | Parabacteroides merdae 0.98

COC(=O)/C=C(/C)OP(=O)(OC)OC
inactive: Akkermansia muciniphila 1.05 and 1.08 | Bacteroides caccae 0.952 and 0.906 | Bacteroides clarus 1.02 and 1.08 | Bacteroides dorei 0.879 and 1.01 | Bacteroides stercoris 0.938 and 1.2 | [1] 0.992 and 0.984 | Bacteroides uniformis 0.981 and 0.997 | [2] 1 and 1.06 | Clostridium difficile 0.956 and 1.01 | Collinsella aerofaciens 0.959 and 0.989 | Coprococcus comes 1.02 and 1.04 | Escherichia coli ED1a 1.01 and 1.05 | Escherichia coli IAI1 0.997 and 1.04 | Eubacterium rectale 1.03 and 1.05 | [3] 1.03 and 1.22 | Lactobacillus gasseri 0.973 and 1.01 | Lactobacillus paracasei 0.956 and 1.04 | Odoribacter splanchnicus 1.09 and 0.835 | [4] 0.972 and 0.999 | Parabacteroides merdae 1 and 1.05

CSc1nnc(C(C)(C)C)c(=O)n1N
inactive: Akkermansia muciniphila 0.996 | Bacteroides caccae 1.07 | Bacteroides clarus 1.01 | Bacteroides dorei 1.02 | Bacteroides stercoris 1.06 | [1] 0.996 | Bacteroides uniformis 1.02 | [2] 1.09 | Clostridium difficile 1.03 | Collinsella aerofaciens 1 | Coprococcus comes 1.07 | Escherichia coli ED1a 1.04 | Escherichia coli IAI1 1.01 | Eubacterium rectale 0.997 | [3] 1.03 | Lactobacillus gasseri 1.06 | Lactobacillus paracasei 1.03 | Odoribacter splanchnicus 1.05 | [4] 1.02 | Parabacteroides merdae 1.01

Nc1c(Cl)c(F)nc(OCC(=O)O)c1Cl
inactive: Akkermansia muciniphila 0.886 | Bacteroides caccae 1.01 | Bacteroides clarus 0.968 | Bacteroides dorei 1.01 | Bacteroides stercoris 0.999 | [1] 0.991 | Bacteroides uniformis 0.955 | [2] 0.917 | Clostridium difficile 1.01 | Collinsella aerofaciens 0.97 | Coprococcus comes 0.99 | Escherichia coli ED1a 0.992 | Escherichia coli IAI1 1.03 | Eubacterium rectale 0.918 | [3] 0.971 | Lactobacillus gasseri 1.11 | Lactobacillus paracasei 1.16 | Odoribacter splanchnicus 1 | [4] 0.972 | Parabacteroides merdae 1.01

CO/N=C(/C(=O)OC)c1ccccc1CO/N=C(\C)c1cccc(C(F)(F)F)c1
inactive: Akkermansia muciniphila 0.96 | Bacteroides caccae 0.937 | Bacteroides clarus 0.897 | Bacteroides dorei 1.02 | Bacteroides stercoris 0.993 | [1] 0.956 | Bacteroides uniformis 0.994 | [2] 0.975 | Clostridium difficile 1.09 | Collinsella aerofaciens 0.993 | Coprococcus comes 0.976 | Escherichia coli ED1a 0.978 | Escherichia coli IAI1 0.985 | Eubacterium rectale 0.973 | [3] 0.953 | Lactobacillus gasseri 1.1 | Lactobacillus paracasei 0.831 | Odoribacter splanchnicus 1.01 | [4] 0.887 | Parabacteroides merdae 0.901

c1ccc2c(c1)-c1cccc3cccc-2c13
inactive: Akkermansia muciniphila 0.967 | Bacteroides caccae 0.969 | Bacteroides clarus 0.997 | Bacteroides dorei 0.999 | Bacteroides stercoris 0.98 | [1] 0.963 | Bacteroides uniformis 0.996 | [2] 0.857 | Clostridium difficile 1.02 | Collinsella aerofaciens 0.93 | Coprococcus comes 0.92 | Escherichia coli ED1a 0.941 | Escherichia coli IAI1 1 | Eubacterium rectale 0.91 | [3] 0.954 | Lactobacillus gasseri 1.03 | Lactobacillus paracasei 0.98 | Odoribacter splanchnicus 1 | [4] 0.938 | Parabacteroides merdae 0.935

CN(C)C(CSC(N)=O)CSC(N)=O.Cl
inactive: Akkermansia muciniphila 1.13 | Bacteroides caccae 0.993 | Bacteroides clarus 1.04 | Bacteroides dorei 1.08 | Bacteroides stercoris 1.02 | [1] 1.06 | Bacteroides uniformis 1.15 | [2] 1.05 | Clostridium difficile 1 | Collinsella aerofaciens 1.03 | Coprococcus comes 1.09 | Escherichia coli ED1a 1.03 | Escherichia coli IAI1 1.04 | Eubacterium rectale 1.54 | [3] 1.15 | Lactobacillus gasseri 0.978 | Lactobacillus paracasei 1.08 | Odoribacter splanchnicus 0.982 | [4] 1.04 | Parabacteroides merdae 1.04

CC(C)N1C(=O)N(c2ccccc2)CSC1=NC(C)(C)C
inactive: Akkermansia muciniphila 0.893 | Bacteroides caccae 0.957 | Bacteroides clarus 0.902 | Bacteroides dorei 0.946 | Bacteroides stercoris 0.977 | [1] 0.927 | Bacteroides uniformis 0.981 | [2] 0.99 | Clostridium difficile 1.02 | Collinsella aerofaciens 0.971 | Coprococcus comes 0.943 | Escherichia coli ED1a 0.967 | Escherichia coli IAI1 1.02 | Eubacterium rectale 0.956 | [3] 0.966 | Lactobacillus gasseri 0.963 | Lactobacillus paracasei 1.03 | Odoribacter splanchnicus 1.02 | [4] 0.946 | Parabacteroides merdae 0.997
